Test results from PubChem BioAssay (EPA / NIEHS).
Records with an inconclusive call do not appear. Calls of active or inactive are those of the source. How the source made its calls: active means hit-call score of the fitted dose curve at least 0.9, where 1 is the maximum; inconclusive means response in the unintended direction; inactive means score below 0.9.

Assay: TOX21_PR_BLA_Followup_Agonist_viability: Viability Assessment in the Tox21 HEK293 Progesterone Receptor (PR) Agonism Beta-lactamase Follow-Up Assay (AID 2283935);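 further: signal loss means lower viability so actives are cytotoxic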
Description: TOX21_PR_BLA_Followup is a secondary assay for specificity for the TOX21_PR_BLA_Agonist assay. To differentiate true PR agonists from cytotoxic substances, this follow up assay is multiplexed with a cell viability assay. The compounds were also tested for auto fluorescence that may interfere with the biological target readout resulting in potential false positives and/or negatives. To identify the compounds that stimulate PR signaling, a PR-UAS-bla GripTite cell line i.e. PR-UAS-bla HEK293T (Invitrogen, Carlsbad, CA, USA) containing a beta-lactamase reporter gene under the control of an UAS response element was used to screen Tox21 10K compound library. The cytotoxicity of the Tox21 compound library against the PR-bla cell line was tested in parallel by measuring the cell viability using CellTiter-Glo assay in the same wells. TOX21_PR_BLA_Followup_Agonist_viability is a component of the TOX21_PR_BLA_Followup_Agonist assay. This component measures cell viability using the CellTiter-Glo Luciferase-coupled ATP quantitation.TOX21_PR_BLA_Followup_Agonist_viability used a type of viability reporter where loss-of-signal activity can be used to understand changes in the cell viability. Furthermore, this assay endpoint can be referred to as a secondary readout, because this assay has produced multiple assay endpoints where this one serves a viability function. To generalize the intended target to other relatable targets, this assay endpoint is annotated to the cell cycle intended target family, where the subfamily is cytotoxicity.
Assay Protocol: PR-UAS-bla HEK293T cells were dispensed at 3,000 cells/5 uL of assay medium containing 2% charcoal stripped FBS per well into black wall/clear-bottom 1536-well plates using a Multidrop Combi (ThermoFisher Scientific, Waltham, MA) dispenser. After the assay plates were incubated at a 37C and 5% CO2 for 6 hr, 23 nL of compounds dissolved in DMSO, positive controls or DMSO only was transferred to the assay plate by a Pintool station (Kalypsys, San Diego, CA). The plates were incubated at 37C and 5% CO2 for 16 hr. Then 1 uL of LiveBLAzer B/G FRET substrate was added using a Flying Reagent Dispenser (FRD, Aurora Discovery, San Diego, CA), the plates were incubated at room temperature for 2 hours, and fluorescence intensity was measured by an Envision plate reader (PerkinElmer, Shelton, CT). For cell viability readout that measures cytotoxicity, 4 uL/well of CellTiter-Glo reagent was added into the assay plates using a FRD. After 30 min incubation at room temperature, the luminescence intensity in the plates was measured using a ViewLux (PerkinElmer) plate reader.

Row | Compound | outcome | AC50
1 | C[C@]12CCC(=O)C[C@@H]1CC[C@@H]1[C@@H]2CC[C@]2(C)[C@@H](O)CC[C@@H]12 | inactive | –
2 | O=C1C2(Cl)C3(Cl)C4(Cl)C(Cl)(Cl)C5(Cl)C3(Cl)C1(Cl)C5(Cl)C24Cl (stereo not given) | – | 66.2 µM (active)
3 | C[C@H]1CCCC(=O)CCC/C=C/c2cc(O)cc(O)c2C(=O)O1 | inactive | –
4 | CC(C)C1CCC(Cc2ccc(Cl)cc2)C1(O)Cn1cncn1 (stereo not given) | – | 75.5 µM (active)
5 | CC1(C)CCC(Cc2ccc(Cl)cc2)C1(O)Cn1cncn1 (stereo not given) | inactive | –
6 | CC12CC1(C)C(=O)N(c1cc(Cl)cc(Cl)c1)C2=O (stereo not given) | inactive | –
7 | Nc1ccc(-c2ccc(N)c(Cl)c2)cc1Cl | inactive | –
8 | C[C@]12CC[C@H](O)CC1=CC[C@@H]1[C@@H]2CC[C@]2(C)C(=O)CC[C@@H]12 | inactive | –
9 | Oc1ccc(-c2ccccc2)cc1 | inactive | –
10 | Clc1ccc(C2(Cn3cncn3)CC(Br)CO2)c(Cl)c1 (stereo not given) | inactive | –
